MITF primary: MITF inhibitors, primary screen, biochemical, AlphaScreen, human; 650,000 tested, 0.91% active; AlphaScreen MITF homodimerization, bead proximity signal; Microphthalmia-associated transcription factor (Homo sapiens), O75030; inhibition, % at 2.6 µM; AID 1259374, 2018; in the data active = inhibition above about 50%;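 note: 0% = vehicle wells with protein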
GPR151 ag: activators of human GPR151, primary screen, cell-based, PathHunter beta-arrestin, luminescence; G-protein coupled receptor 151 (Homo sapiens), Q8TDV0; PathHunter beta-arrestin GPR151 cells; activation, % at 11.2 µM; 650,000 tested, 1% active; AID 1508602, 2020; in the data active = activation above about 4.9%;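 note: 0% = median of compound wells and 100% = cells with positive control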
Target sequence (Q8TDV0 whole entry, looked up): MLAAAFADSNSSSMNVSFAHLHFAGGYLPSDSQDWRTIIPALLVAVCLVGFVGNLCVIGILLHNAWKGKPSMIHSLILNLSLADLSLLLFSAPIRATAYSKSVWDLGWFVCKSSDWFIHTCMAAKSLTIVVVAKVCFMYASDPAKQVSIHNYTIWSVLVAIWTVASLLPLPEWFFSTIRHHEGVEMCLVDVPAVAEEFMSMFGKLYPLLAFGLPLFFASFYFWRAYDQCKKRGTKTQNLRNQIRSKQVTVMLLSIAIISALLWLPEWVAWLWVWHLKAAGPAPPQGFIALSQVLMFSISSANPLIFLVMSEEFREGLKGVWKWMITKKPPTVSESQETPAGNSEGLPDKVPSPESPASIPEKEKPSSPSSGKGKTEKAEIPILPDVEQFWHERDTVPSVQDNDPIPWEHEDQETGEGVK
TEAD-YAP inh: TEAD-YAP interaction inhibition, primary screen, TEAD-YAP interaction inhibitor project, luminescence, HEK-TIYL cells. TEAD-Gal4/YAP UAS-luciferase luminescence. inhibition, % at 9.12 µM. 640,000 tested, 1.4% active; in the data active = inhibition above about 32%;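 note: 0% = median of test compound wells and 100% = reference inhibitor wells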
FBW7 act: FBW7 E3 ligase activators, primary screen, biochemical, AlphaScreen, human; F-box/WD repeat-containing protein 7 (Homo sapiens), Q969H0; AlphaScreen FBW7–phospho-cyclin E peptide binding, activator screen; normalized activity (activation), % at 26.1 µM; 650,000 tested, 0.13% active; in the data active = normalized activity above about 1.9%;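 note: purified mutant Fbw7 with reduced substrate affinity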
GPR151 confirm: GPR151 activators, triplicate retest, confirmation, cell-based, PathHunter beta-arrestin, luminescence | GPR151 PathHunter beta-arrestin cells, 90 min; % of EA-reagent control over plate median | activation, % at 11.2 µM | shares compounds with GPR151 ag | 6,700 tested, under 10 active;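 active = mean percent activation across replicates above the confirmation screen cutoff of 4.91%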
GPR119 ag: GPR119 activators in beta-arrestin cells, counter-screen for GPR151 activator project, cell-based, PathHunter beta-arrestin, luminescence, triplicate | 90 min; 0 = compound-well median, 100 = enzyme-acceptor control | shares compounds with GPR151 ag | AID 1508611, 2020 | activation, % at 11.2 µM | 6,700 tested, 0.3% active;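 active = mean percent activation in the counterscreen above 29.09%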;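 note: counterscreen on off-target GPR119 to flag nonselective hits from the GPR151 activator screen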
* marks the source's active call; other numbers are inactive results; . = not tested or not shown; ! = not confirmed by another sample. Only some compounds are listed: those with a hit (about 3.4% of all), similar ones and a draw of the others.

SMILES	MITF primary	GPR151 ag	TEAD-YAP inh	FBW7 act	GPR151 confirm	GPR119 ag
O=C1CSC(c2ccc(Cl)cc2)N1c1ccc(Cl)c(Cl)c1 (centres undefined)	2	-1	-17	0	.	.
OC1(c2cccc(F)c2)CCN(Cc2ccncc2)CC1	20	6.1*	-15	1	1	17
CCc1c(C)sc2ncn3c(=O)n(Cc4ccccn4)nc3c12	10	-1	3	0	.	.
O=c1cc(-c2ccc(O)cc2)oc2cc(O[C@@H]3O[C@H](CO)[C@@H](O)[C@H](O)[C@H]3O[C@@H]3OC[C@](O)(CO)[C@H]3O)cc(O)c12	19	8.2*	11	0	0	9
O=C(O)c1ccccc1	-4	0	-1	0	.	.
CCOc1ccc(/C=C2/SC(NC(C)=O)=NC2=O)cc1OCC	5	1	0	0	.	.
COC(=O)CN1C(=O)C2(OCCCO2)c2cc(C)ccc21	6	1	1	0	.	.
CSc1nc2[nH]c(=O)cc(O)c2s1	5	5.5*	-1	0	0	-2
COc1ccc(C)cc1S(=O)(=O)NCCc1csc2nc(-c3ccc(C)cc3)nn12	0	-1	-4	0	.	.
CCOc1ccc(-c2csc(/C(C#N)=C/c3ccc(OC)cc3)n2)cc1	11	0	-17	0	.	.
C=CCOc1ccc(/C(O)=C2/C(=O)C(=O)N(CCN(CC)CC)C2c2ccc(C)cc2)c(C)c1 (centres undefined)	-7	7.1*	5	0	0	-3
CN1C(=O)C(c2ccccc2)C2(CCN(Cc3ccccc3)CC2)C1=O (centres undefined)	20	0	2	0	.	.
O=C(c1ccco1)N(C1CC1)C1CCN(CCc2ccccc2)CC1	-2	-1	2	0	.	.
Cc1nc(Nc2cccc(N(C)C)c2)nc(Nc2cccc(N(C)C)c2)c1[N+](=O)[O-]	26	1	-2	-1	.	.
CCOC(=O)C(=CNc1cc2oc3ccccc3c2cc1OC)C(=O)OCC	-4	1	3	0	.	.
CCC(C)(C)C1CCC(NC(=O)C(=O)Nc2ccccc2)CC1 (centres undefined)	8	6.3*	-14	0	0	-5
Cn1c(Sc2ccc([N+](=O)[O-])c3cnccc23)nnc1C(F)(F)F	-12	1	-1	0	.	.
CCOC(=O)Cc1ccc(N(Cc2ccccc2)S(=O)(=O)c2ccc(C(C)(C)C)cc2)cc1	-9	1	-14	0	.	.
O=C(NCCCSc1ccc(Br)cc1)Nc1ncccn1	8	5.2*	10	0	1	7
O=C(N/N=C/c1ccccc1[N+](=O)[O-])c1cccc2ccccc12	0	7.4*	3	0	0	4
CCCNc1nc(Nc2ccc(-n3ccnc3)cc2)nc2c1ncn2C(C)C	0	0	-13	0	.	.
CC1CCCCN1C(=O)CSc1nnc(-c2cccs2)n1C (centres undefined)	16	-1	-15	0	.	.
CN1CCN(C(=O)c2ccc(-c3nc4ccc(C(=O)NCCOc5ccccc5)cc4s3)cc2)CC1	-8	5.3*	-24	0	2	3
C=CCN(C(=O)CSc1nc2[nH]ncc2c(=O)n1-c1ccccc1C)c1ccccc1	-2	0	8	0	.	.
O=C1CCCN1CCCNc1nc(N2CCC(N3CCOCC3)CC2)nc2c1ncn2C1CCCCC1	-2	14*	-1	0	0	-6
SMILES	MITF primary	GPR151 ag	TEAD-YAP inh	FBW7 act	GPR151 confirm	GPR119 ag
CCCCCCOc1ccc(C(=O)Nc2nc3ccccc3s2)cc1	9	0	7	0	.	.
O=C(Cc1cccc2c(S(=O)O)cccc12)NC(c1ccccc1)c1ccccc1	0	6.8*	-20	0	-1	-12
O=C(CCCCCCN1C(=O)c2ccccc2C1=O)NN(c1ccccc1)c1ccccc1	9	6.2*	-3	0	1	6
CCCCN(c1ccccc1)c1ncnc(N)c1[N+](=O)[O-]	-7	-2	28	0	.	.
Cc1ccsc1CN1CCC2(CC1)CC2C(=O)N(C)Cc1cscn1 (centres undefined)	-1	5.2*	1	0	0	-1
CC[C@H](C)[C@@H]1NC(=O)[C@@H]2C[C@H](NCc3cccc(OCCN(C)C)c3)CN2C1=O	-4	0	3	0	.	.
Cc1ccc(OCC(=O)Nc2ccc(Br)cn2)c(C)c1	0	8.3*	-19	0	-1	-10
CC(=O)N1CCN(C(=O)CCc2nnc(Cc3ccc(-c4ccccc4)cc3)o2)CC1	-1	0	2	0	.	.
CC(=O)NC(C(=O)OCC(=O)N(c1ccccc1)c1ccccc1)C(C)C (centres undefined)	8	0	-7	0	.	.
CC1CCN(C(=O)CNC(=O)c2ccc(Br)cc2)CC1	15	-1	-25	0	.	.
COc1ccc(CSCC(=O)N/N=C/c2cccc(OC)c2OC)cc1	25	3	5	0	.	.
O=C(c1ccc2c(c1)OCO2)N1CCN(c2ccc(Cl)cc2)CC1	17	5.5*	-6	0	3	-2
CCC(=O)N1C(=O)CC(C)N(C(=O)CC)c2ccccc21 (centres undefined)	-7	5.9*	1	0	0	-1
Cc1ccc(-c2c(Nc3ccccc3F)c(=O)c2=O)cc1C	3	5.8*	49*	0	0	4
Nc1nc(SCc2nc(-c3ccccc3)no2)[nH]c(=O)c1-c1ccccc1	-2	6.0*	1	0	-2	-16
CCN(C(=O)C12CCC(C)(C(=O)O1)C2(C)C)c1ccccc1 (centres undefined)	-14	1	-7	0	.	.
COc1ccc(S(=O)(=O)Nc2cccnc2)cc1I	-5	5.1*	-4	0	0	-1
COc1cc(NC(=O)Nc2ccc(-c3nc4ccccc4o3)cc2)cc(OC)c1OC	-9	5.6*	-40	0	0	7
COc1ccc(C2(NC(=O)c3snnc3C)CCCCC2)cc1	1	20*	0	0	0	-1
COc1ccccc1-c1nnc(NC(=O)CSC2=NCCS2)s1	4	5.6*	-7	0	1	5
CCOc1ccccc1CN1CCN(S(=O)(=O)c2ccccc2[N+](=O)[O-])CC1	37	5.7*	-9	0	0	11
CC(C)(C)NC(=O)CCN1C(=O)/C(=C\c2ccccc2F)SC1=S	1	-1	-2	0	.	.
Cc1ccccc1N/C(N)=N/c1nc(C(F)(F)F)cc(=O)[nH]1	11	8.2*	4	0	1	8
